Many of the other results were omitted from the sample, so hits are more common in it than they were.
MITF inh = MITF inhibition; inhibition, % (no concentration beside the values); AID 2240; TRPM1 promoter luciferase, luminescence, 24 h; 37,000 tested, 0.28% active; in the data active = inhibition above about 85%; inconclusive = no clear call, values can overlap the other calls; inactive = below about 68%;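 note: human melanocyte line stably carrying TRPM1 promoter luciferase reporter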
Shh pathway inh = Sonic Hedgehog pathway inhibition; Shh-LIGHT2 Gli-luciferase reporter, 30 h; inhibition, % (test concentration not listed); 22,000 tested, 2.1% active; AID 2313;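 active = mean inhibition across valid replicates above about 65%, limit read from the data; inconclusive = mean under the limit, yet half or more replicates past it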;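 note: pathway switched on by Shh-conditioned medium diluted 1 in 25 in low serum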
BJeLR viab HTS = lowers viability of BJeLR cells | BJeLR fibroblasts viability, CellTiterGlo ATP luminescence, 48 h; HRASV12, hTERT and SV40 LT/ST transformed | viability loss activity score, % (no concentration beside the values) | 30,000 tested, 0.64% active; in the data active = viability loss activity score above about 50%; inconclusive = no clear call, values can overlap the other calls; inactive = below about 35%;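 note: higher score means fewer live cells and less ATP luminescence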
* marks the source's active call; other numbers are inactive results; ? = inconclusive; / = no result given.

SMILES	MITF inh	Shh pathway inh	BJeLR viab HTS
C[C@]12CCC3c4ccc(O)cc4CCC3C1CC[C@@H]2O (stereo partly specified)	7.8	73.7*	-3.8
CC(=O)Oc1ccc2c(c1)CCC1C2CC[C@@]2(C)C1CC[C@@H]2OC(C)=O (stereo partly specified)	-7.8	66.8*	2.7
Cc1cs/c(=N\C(=S)Nc2ccccc2)n1C	/	/	-2.2
C[C@]12CC[C@@H]3c4ccc(O)cc4CC[C@H]3[C@@H]1CCC2=O	8.5	72.8*	7.6
C=CCNC(=O)CCN1C(=O)COc2ccccc21	/	/	4.0
Nc1ncn(C(=O)c2ccccc2)n1	/	/	0.5
C[C@@H]1CN([C@H](C)CO)C(=O)Cc2cc(NC(=O)C3CCCCC3)ccc2O[C@@H]1CN(C)Cc1ccc(Oc2ccccc2)cc1	38.9	69.7*	/
C[C@H](CO)N1C[C@H](C)[C@H](CN(C)Cc2ccc(Oc3ccccc3)cc2)Oc2ccc(NC(=O)c3ccncc3)cc2CC1=O	-4.3	34.1	/
COC(=O)c1cc(NC(=O)COc2ccccc2Cl)cc(C(=O)OC)c1	-8.8	/	/
Cc1nn(-c2ccccc2)c2c1C(C(F)(F)F)(C(F)(F)F)C(C#N)=C(N)O2	/	/	12.4
C=C1C(=O)O[C@H]2C[C@H](C)[C@@H]3CC(=O)C(C)=C3C[C@H]12	13.3	11.0	4.7
CC(C)(C)C(=O)Nc1ccc2c(c1)C(=O)C(=O)c1ccccc1-2	96.7*	88.0*	131.9*
COc1ccc(CN2C(=O)C(O)(CC(=O)c3ccc(Cl)s3)c3ccccc32)cc1OC (stereo unspecified)	0.5	/	/
C[C@H]1CN([C@@H](C)CO)C(=O)c2cccc(NC(=O)Nc3ccccc3)c2O[C@@H]1CN(C)Cc1ccc(C(F)(F)F)cc1	41.3	4.9	-3.3
COc1ccc(C(=O)Nc2ccc(C(O)(C(F)(F)F)C(F)(F)F)cc2)cc1	7.1	?	0.9
Cc1noc(C)c1S(=O)(=O)N(C)C[C@H]1Oc2ccc(NC(=O)C3CC3)cc2CC(=O)N([C@H](C)CO)C[C@H]1C	1.5	-13.3	/
COc1ccc2c(c1)OC/C(=C\c1ccc(OC)c(O)c1)C2=O	1.9	?	/
CC(C)C(=O)N1CCCCCC1	/	/	2.6
C[C@@H]1CN([C@@H](C)CO)C(=O)c2cc(NC(=O)C3CC3)ccc2O[C@@H]1CN(C)S(=O)(=O)c1ccc(Cl)cc1	1.7	4.1	2.1
C[C@@H]1O[C@@H](O[C@H]2[C@H](O[C@H]3CC[C@@]4(C)C(CC[C@]5(C)C4CC=C4C6CC(C)(C)CC[C@]6(C(=O)O[C@@H]6O[C@H](CO[C@@H]7O[C@H](CO)[C@@H](O[C@@H]8O[C@@H](C)[C@H](O)[C@@H](O)[C@H]8O)[C@H](O)[C@H]7O)[C@@H](O)[C@H](O)[C@H]6O)CC[C@]45C)[C@]3(C)CO)OC[C@H](O)[C@@H]2O)[C@H](O)[C@H](O)[C@H]1O (stereo partly specified)	/	-7.7	/
CCOC(=O)CN(c1c(C)cccc1C)S(C)(=O)=O	-3.4	/	/
C[C@@H]1CN([C@H](C)CO)C(=O)Cc2cc(NC(=O)Nc3ccc(C(F)(F)F)cc3)ccc2O[C@H]1CN(C)Cc1ccc(Cl)c(Cl)c1	-1.2	-14.8	/
O=C(c1ccc(Cl)cc1)N1CCN(C(c2ccccc2)c2ccccc2)CC1	/	/	2.4
CCCCC(C(=O)N1CCCCC1)N1C(=O)c2ccccc2C1=O (stereo unspecified)	/	/	7.8
COc1ccc(C(OC(=O)c2ccccc2)c2nccc3ccccc23)cc1 (stereo unspecified)	-13.9	/	1.2
SMILES	MITF inh	Shh pathway inh	BJeLR viab HTS
Cc1cc(C(=O)Nc2cccc3c2O[C@@H](CN(C)S(=O)(=O)c2ccc(Cl)cc2)[C@@H](C)CN([C@H](C)CO)C3=O)n(C)n1	-42.7	78.3*	-1.6
C[C@@H]1O[C@@H](O[C@H]2[C@H](O[C@H]3CC[C@@]4(C)C(CC[C@]5(C)C4C=C[C@]46OC[C@@]7(CCC(C)(C)C[C@H]74)[C@@H](O)C[C@]65C)[C@]3(C)CO)O[C@H](CO)[C@@H](O)[C@@H]2O[C@@H]2O[C@H](CO)[C@@H](O[C@@H]3O[C@@H](C)[C@H](O)[C@@H](O)[C@H]3O)[C@H](O)[C@H]2O)[C@H](O)[C@H](O)[C@H]1O (stereo partly specified)	/	103.6*	/
CC(C)NC(=O)Nc1ccc2c(c1)CC(=O)N([C@H](C)CO)C[C@H](C)[C@H](CN(C)C(=O)Nc1ccc(F)cc1)O2	-12.1	77.2*	/
CC(=O)Nc1ccccc1NC(=O)c1ccco1	/	/	-12.4
C[C@H]1CN([C@@H](C)CO)C(=O)Cc2cc(NC(=O)Nc3ccc(C(F)(F)F)cc3)ccc2O[C@H]1CN(C)Cc1ccc(Cl)c(Cl)c1	92.7*	9.1	/
CC(=O)c1cccc(NC(=O)CN(C)S(=O)(=O)c2ccc(F)cc2)c1	1.8	/	/
COc1c(O)c2c(=O)cc(OC)c3c4c(OC)cc(=O)c5c(O)c(OC)c(C[C@@H](C)OC(=O)c6ccccc6)c(c(c1C[C@@H](C)OC(=O)Oc1ccc(O)cc1)c23)c54	74.3	72.5*	-6.8
CC(C)NC(=O)Nc1ccc2c(c1)CC(=O)N([C@@H](C)CO)C[C@H](C)[C@H](CN(C)S(=O)(=O)c1cn(C)cn1)O2	1.4	/	/
C[C@H]1CN([C@@H](C)CO)C(=O)Cc2cc(NC(=O)Nc3ccc(C(F)(F)F)cc3)ccc2O[C@H]1CN(C)C(=O)Nc1ccc2c(c1)OCO2	-13.3	-23.3	/
CCc1cc(C(c2ccc(Cl)cc2)N2CCN(CCO)CC2)c(NC(=O)c2ccccc2)s1 (stereo unspecified)	54.6	81.2*	10.2
COc1cc(OC)c(O[C@@H]2O[C@H](COC(=O)c3cc(O)c(O)c(O)c3)[C@@H](O)[C@H](O)[C@H]2O)c(OC)c1	7.1	8.9	6.0
CC(=O)OCC(=O)[C@@]1(O)CCC2C3C[C@H](C)C4=CC(=O)C=CC4(C)C3[C@@H](O)CC21C (stereo partly specified)	-13.7	40.6	-7.8
O=C(CSc1nc(-c2ccccc2)c(-c2ccccc2)[nH]1)Nc1ccccc1Cl	16.1	/	/
C[C@@H]1CN([C@H](C)CO)C(=O)Cc2cc(NC(=O)c3ccncc3)ccc2O[C@@H]1CN(C)Cc1ccc(Oc2ccccc2)cc1	3.6	72.9*	/
C=C1CCC2C(C)(CO)CCCC2(C)C1CC/C(C)=C/C(=O)O (stereo unspecified)	/	-26.8	/
C=CCSc1ncc2c(=S)[nH]c(=S)[nH]c2n1	70.8	65.4*	5.9
C[C@@H]1CN([C@@H](C)CO)C(=O)Cc2cc(NC(=O)C3CCCCC3)ccc2O[C@@H]1CN(C)Cc1ccc(Oc2ccccc2)cc1	9.8	?	/
CC(O)(C(=O)Nc1ccc(S(=O)(=O)c2ccccc2)cc1)C(F)(F)F (stereo unspecified)	-5.1	-69.0	7.3
COc1cc([C@@H]2c3cc4c(cc3[C@H](O)[C@H]3COC(=O)[C@@H]23)OCO4)cc(OC)c1OC	37.0	75.1*	92.6*
NC(=O)CN(c1ccccc1)S(=O)(=O)c1ccc(F)cc1	-10.4	/	/
C=CCn1c(=O)c2c(nc3n2CCN3c2ccc(F)cc2)n(C)c1=O	/	/	5.5
C[C@]12CCC3c4ccc(O)cc4CCC3C1C[C@@H](O)[C@@H]2O (stereo partly specified)	2.4	?	4.0
COc1cccc(C(=O)OCC(=O)c2ccccc2)c1OC	-29.0	-29.1	-5.3
CC(=O)OCC(=O)[C@@]1(O)[C@H](C)C[C@H]2[C@@H]3CCC4=CC(=O)C=C[C@]4(C)[C@@]3(F)[C@@H](O)C[C@@]21C	-47.5	82.1*	-15.9
C=C1CCC2[C@](C)(CO)[C@H](O)CC[C@@]2(C)[C@@H]1C/C=C1/C(=O)OC[C@H]1O (stereo partly specified)	28.5	93.1*	19.8
C#C[C@]1(O)CC[C@H]2[C@@H]3CCc4cc(OC)ccc4[C@H]3CC[C@@]21C	6.6	-36.2	6.4
CCn1cc(C(=O)NC2CCCC2)c(=O)c2cc(S(=O)(=O)N3CCCCC3)ccc21	/	/	1.0
C[C@@H]1CN([C@@H](C)CO)C(=O)c2cccc(NC(=O)C3CCOCC3)c2O[C@H]1CN(C)S(=O)(=O)c1ccc(Cl)cc1	-13.9	-11.2	-1.8
